Test results: PubChem BioAssay (NCATS)
Inconclusive results are not listed. Active and inactive are the calls of the source. Calls come from the whole dose curve; as a rule, active = well fitted inhibition curve with a large enough effect; inconclusive = small, poorly fitted or top-dose-only effect; inactive = flat fitted curve, though single readings scatter.

How the values were obtained:
Experiment in all cases: qHTS profiling for inhibitors of Plasmodium falciparum proliferation (AID 504749); note: nearly all actives have a fitted effect of over 60% in size
Details in all cases: P. falciparum in erythrocytes, SYBR Green DNA, 72 h; series mostly up to 28.7 µM
CP286 = test system: CP286
Outline: (§1)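 P. falciparum-infected erythrocytes (0.3% parasitemia, 2.5% hematocrit) incubated with compound 72 h at 37 C, 5% CO2. Parasite DNA detected by SYBR Green after lysis, overnight at room temperature; normalised to 0.29 uM artemisinin and DMSO.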

CP291 = test system: CP291
Outline: as §1

CP297 = test system: CP297
Outline: as §1

CP305 = test system: CP305
Outline: as §1

CP315 = test system: CP315
Outline: as §1

CP325 = test system: CP325
Outline: as §1

CP329 = test system: CP329
Outline: as §1

CP335 = test system: CP335
Outline: as §1

DFO2036 = test system: DFO2036
Outline: as §1

DIV14 = test system: DIV14
Outline: as §1

Measured: Potency
Potency is the fitted concentration of half-maximal effect.

COc1ccccc1OCC(O)CN1CCN(CC(=O)Nc2c(C)cccc2C)CC1 (stereo not given)
inactive: all assays above

NCCc1cnc[nH]1
inactive: all assays above

CC(C)NCC(O)c1ccc(O)c(O)c1 (stereo not given)
not listed: DIV14
inactive: all other assays above

CN1CCN2c3ccccc3Cc3ccccc3C2C1 (stereo not given)
inactive: all assays above

CC(C)NCC(O)COc1ccc(CCOCC2CC2)cc1 (stereo not given)
not listed: CP335 | DFO2036 | DIV14
inactive: all other assays above

Cc1cn([C@H]2C[C@H](N=[N+]=[N-])[C@@H](CO)O2)c(=O)[nH]c1=O
inactive: all assays above

NS(=O)(=O)c1cc2c(cc1Cl)NCNS2(=O)=O
inactive: all assays above

CC(=O)OCC(CCn1cnc2cnc(N)nc21)COC(C)=O
inactive: all assays above

CN1C(C(=O)Nc2ccccn2)=C(O)c2ccccc2S1(=O)=O
inactive: all assays above

CC(CCc1ccc(O)cc1)NCCc1ccc(O)c(O)c1 (stereo not given)
inactive: all assays above

Cc1cnc(C(=O)NCCc2ccc(S(=O)(=O)NC(=O)NC3CCCCC3)cc2)cn1
inactive: all assays above

CC[N+](CC)(CC)CCOc1cccc(OCC[N+](CC)(CC)CC)c1OCC[N+](CC)(CC)CC
inactive: all assays above

Cn1c(=O)c2[nH]cnc2n(C)c1=O
inactive: all assays above

CC(C)(C)C(=O)Oc1ccc(S(=O)(=O)Nc2ccccc2C(=O)NCC(=O)O)cc1
inactive: all assays above

CC(C)C(=O)Nc1ccc([N+](=O)[O-])c(C(F)(F)F)c1
inactive: all assays above

N[C@@H](Cc1c[nH]c2ccc(O)cc12)C(=O)O
inactive: all assays above

CCOC(=O)c1ncn2c1CN(C)C(=O)c1cc(F)ccc1-2
inactive: all assays above

Nc1nnc(-c2cccc(Cl)c2Cl)c(N)n1
inactive: all assays above

Cc1cc(C(C)(C)C)c(O)c(C)c1CC1=NCCN1
inactive: all assays above

NC(=O)NO
not listed: DIV14
inactive: all other assays above

Clc1ccccc1C(c1ccccc1)(c1ccccc1)n1ccnc1
active: CP286 1.58 µM | CP291 2.03 µM | CP297 0.455 µM | CP305 5.1 µM | CP315 2.03 µM | CP325 1.81 µM | CP329 2.87 µM | CP335 1.28 µM | DFO2036 0.708 µM | DIV14 0.455 µM

Cc1ccc(C(=O)Nc2ccc(S(=O)(=O)O)c3cc(S(=O)(=O)O)cc(S(=O)(=O)O)c23)cc1NC(=O)c1cccc(NC(=O)Nc2cccc(C(=O)Nc3cc(C(=O)Nc4ccc(S(=O)(=O)O)c5cc(S(=O)(=O)O)cc(S(=O)(=O)O)c45)ccc3C)c2)c1
inactive: all assays above

Cn1cnc2c1c(=O)[nH]c(=O)n2C
inactive: all assays above

Cc1cn([C@H]2C=C[C@@H](CO)O2)c(=O)[nH]c1=O
inactive: all assays above

CCOC(=O)C(C)(C)Oc1ccc(Cl)cc1
inactive: all assays above

Cc1cc(C(C)(C)C)cc(C)c1CC1=NCCN1
not listed: DIV14
inactive: all other assays above

O=c1c(-c2ccc(O)cc2)coc2cc(O)cc(O)c12
inactive: all assays above

NCCCCCC(=O)O
inactive: all assays above

CC(C)(Oc1ccc(C2CC2(Cl)Cl)cc1)C(=O)O (stereo not given)
inactive: all assays above

Cn1c(=O)c2c(ncn2C)n(C)c1=O
inactive: all assays above

COC(=O)Nc1nc2ccc(C(=O)c3cccs3)cc2[nH]1
not listed: DIV14
inactive: all other assays above

COc1ccccc1N1CCN(CC(O)COc2cccc3ccccc23)CC1 (stereo not given)
not listed: DIV14
inactive: all other assays above

C[C@](N)(Cc1ccc(O)c(O)c1)C(=O)O
inactive: all assays above

CCCNCC(O)COc1ccccc1C(=O)CCc1ccccc1 (stereo not given)
active: CP286 1.58 µM | CP291 4.26 µM | CP297 3.79 µM | CP305 4.26 µM | CP315 4.78 µM | CP325 4.26 µM | CP329 6.75 µM | CP335 3.01 µM | DFO2036 1 µM

Clc1ccc2nsnc2c1NC1=NCCN1
inactive: all assays above

Cc1ccc(-c2cc(C(F)(F)F)nn2-c2ccc(S(N)(=O)=O)cc2)cc1
active: CP286 8.91 µM

CN(C)c1nc(N(C)C)nc(N(C)C)n1
inactive: all assays above

CC(C)Cc1ccc(C(C)C(=O)O)cc1 (stereo not given)
inactive: all assays above

CN(Cc1cnc2nc(N)nc(N)c2n1)c1ccc(C(=O)N[C@@H](CCC(=O)O)C(=O)O)cc1
active: CP286 0.158 µM
not listed: CP335 | DFO2036 | DIV14
inactive: all other assays above

OCCN1CCN(CCCN2c3ccccc3Sc3ccc(C(F)(F)F)cc32)CC1
active: CP286 2.51 µM | CP291 8.49 µM | CP305 9.53 µM | CP315 12 µM | CP325 6.75 µM | CP329 13.5 µM | CP335 4.26 µM | DFO2036 7.08 µM | DIV14 6.75 µM

COc1nc(C)nc(Cl)c1NC1=NCCN1
not listed: CP297
inactive: all other assays above

CN1CCC(=C2c3ccccc3CC(=O)c3sccc32)CC1
inactive: CP286 | CP315 | DFO2036
active: DIV14 5.36 µM

Clc1ccc2c(c1)C(N1CCNCC1)=Nc1ccccc1O2
inactive: CP291 | CP305 | CP315 | CP325 | CP329

COc1cc2c(c(OC)c1OC)-c1ccc(OC)c(=O)cc1[C@@H](NC(C)=O)CC2
not listed: CP335
inactive: all other assays above

Nc1c2c(nc3ccccc13)CCCC2
inactive: CP315

CCOC(=O)Nc1ccc(NCc2ccc(F)cc2)nc1N
active: CP286 8.91 µM | CP335 6.01 µM | DIV14 15.1 µM

CC(COc1ccccc1)N(CCCl)Cc1ccccc1 (stereo not given)
inactive: CP305 | CP315 | CP325 | DFO2036

CS(=O)(=O)Nc1ccc([N+](=O)[O-])cc1Oc1ccccc1
inactive: all assays above

CN(C)CCCN1c2ccccc2CCc2ccc(Cl)cc21
inactive: CP305 | CP315 | CP325 | CP329 | DFO2036
active: DIV14 1.51 µM

NCCS(=O)(=O)O
not listed: CP291 | CP315
inactive: all other assays above

O=C(c1ccc(F)cc1)C1CCN(CCn2c(=O)[nH]c3ccccc3c2=O)CC1
inactive: CP297 | CP315 | CP325 | CP329 | CP335 | DFO2036

CN1CCC(=C2c3ccccc3C=Cc3ccccc32)CC1
not listed: CP335 | DIV14
inactive: all other assays above

COc1ccc2[nH]cc(CCNC(C)=O)c2c1
not listed: CP315
inactive: all other assays above

CC12CC3CC(C)(C1)CC(N)(C3)C2
not listed: CP297 | DIV14
inactive: all other assays above

Cn1ccc2cc3c(cc21)CCN3C(=O)Nc1cccnc1
active: DIV14 12 µM

COc1ccc(CCN(C)CCCC(C#N)(c2ccc(OC)c(OC)c2)C(C)C)cc1OC (stereo not given)
inactive: CP286 | CP297 | CP325 | DFO2036 | DIV14

O=C1c2c(O)ccc(O)c2C(=O)c2c(NCCNCCO)ccc(NCCNCCO)c21
active: CP286 1.12 µM | CP291 6.42 µM | CP297 6.42 µM | CP305 5.1 µM | CP315 6.42 µM | CP335 2.87 µM | DFO2036 2.51 µM | DIV14 4.55 µM

O=C(Nc1ccc([N+](=O)[O-])cc1Cl)c1cc(Cl)ccc1O
active: CP286 1.78 µM | CP291 1.2 µM | CP297 8.49 µM | CP305 2.13 µM | CP335 1.51 µM | DIV14 1.07 µM

CCCCc1oc2ccccc2c1C(=O)c1cc(I)c(OCCN(CC)CC)c(I)c1
inactive: CP315
active: CP286 11.2 µM | CP335 9.53 µM | DIV14 7.57 µM

CCC1(c2ccccc2)C(=O)NCNC1=O
not listed: CP335
inactive: all other assays above

CS(=O)(=O)CCNCc1ccc(-c2ccc3ncnc(Nc4ccc(OCc5cccc(F)c5)c(Cl)c4)c3c2)o1
not listed: CP297
inactive: all other assays above

CC[C@@]1(O)C(=O)OCc2c1cc1n(c2=O)Cc2cc3c(CN(C)C)c(O)ccc3nc2-1
active: CP286 5.62 µM | CP291 4.78 µM | CP297 7.57 µM | CP329 6.75 µM | CP335 4.78 µM | DFO2036 5.62 µM

O=C1N(c2ccccc2)c2ccccc2C1(Cc1ccncc1)Cc1ccncc1
not listed: CP297
inactive: all other assays above

COc1ccccc1OCCNCC(O)COc1cccc2[nH]c3ccccc3c12 (stereo not given)
active: CP286 10 µM | DFO2036 14.1 µM | DIV14 13.5 µM
not listed: CP291 | CP335
inactive: all other assays above

Nc1nc2c(ncn2COC(CO)CO)c(=O)[nH]1
not listed: CP297
inactive: all other assays above

O=c1[nH]cc(F)c(=O)[nH]1
inactive: DFO2036

CN(CCOc1ccc(NS(C)(=O)=O)cc1)CCc1ccc(NS(C)(=O)=O)cc1
not listed: CP297
inactive: all other assays above

CN(C)CCOC(c1ccccc1)c1ccccc1
inactive: CP315 | CP329 | CP335 | DFO2036

CNCCCC12CCC(c3ccccc31)c1ccccc12
inactive: CP305 | CP315 | CP325 | CP329 | CP335 | DFO2036

NC12CC3CC(CC(C3)C1)C2
not listed: CP297 | CP335
inactive: all other assays above

NC(=O)OCC(COC(N)=O)c1ccccc1
not listed: CP335
inactive: all other assays above

O=C(c1ccc(OCCN2CCCCC2)cc1)c1c(-c2ccc(O)cc2)sc2cc(O)ccc12
active: CP286 3.55 µM | CP297 12 µM | CP315 19 µM | CP335 6.75 µM | DIV14 12 µM

CN(C)C(=N)N=C(N)N
inactive: CP286 | CP305 | CP325 | CP329 | CP335 | DFO2036

CC1(CN2CCC(n3c(=O)[nH]c4ccccc43)CC2)OCc2ccccc2-n2cccc21 (stereo not given)
active: DIV14 9.53 µM
inactive: CP315 | CP325 | CP329

CN(C)CCC=C1c2ccccc2C=Cc2ccccc21
active: DIV14 2.39 µM
inactive: CP315 | CP325 | CP329 | DFO2036

Clc1ccc(C(c2ccccc2Cl)C(Cl)Cl)cc1 (stereo not given)
inactive: CP291 | CP315 | CP325 | DFO2036

O=c1c(O)c(-c2ccc(O)c(O)c2)oc2cc(O)cc(O)c12
active: CP286 11.2 µM | DIV14 15.1 µM

CC#C[C@]1(O)CC[C@H]2[C@@H]3CCC4=CC(=O)CCC4=C3[C@@H](c3ccc(N(C)C)cc3)C[C@@]21C
active: CP291 16.9 µM | CP297 12 µM | CP305 12 µM | CP335 13.5 µM | DIV14 12 µM
